Measured values published in PubChem BioAssay (NCI).
About 83,000 compounds went through this panel and 20% of them were active in at least one assay; those are over-represented in the sample as a whole.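 96-well plates, one dose, 48 hours. Percent growth reported; active if below 10.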 A number with no mark means an inactive call. The source made the active and inactive calls.

Test system: ACHN renal
Test: NCI-60 one-dose screen, 48 h (100 = growth as untreated, 0 = no growth, -100 = all killed)
Settings: 10 µM unless noted
Method: Growth inhibition of the ACHN human tumor cell line is measured as a screen for anti-cancer activity. Cells are grown in 96 well plates and exposed to the test compound for 48 hours. Compounds are tested at a single concentration, which is 10^-5 M for most compounds. The reported endpoint is percent growth (GI% or GIPRCNT), where numbers from 0 - 100% represent growth inhibition, and numbers from -100% - 0 represent cell death. For example, a value of 40 represents 60% growth inhibition. A value of 0 means no net growth occurred over the course of the experiment. A value of -40 indicates 40% of cells at the beginning of the experiment died by the end of the experiment. A value of -100 means all cells are dead at the end of the experiment.
NCI-60 Human Tumor Cell Lines Screen was performed using the standard one-dose NCI protocol, which is described in more detail at https://dtp.cancer.gov/discovery_development/nci-60/default.htm.
Compounds with GIPRCNT values below 10 were considered active. Activity score was based on GIPRCNT using the following formula: […]
Score is 0 for GIPRCNT values of 100 or above, 50 for GIPRCNT values of 0, and 100 for GIPRCNT values of -100.

SMILES | growth
C=CCSc1nnc(NC(=O)CCl)s1 | 94.5%
Cc1ccc(C2=Nc3c(N)ncnc3NC(c3cccc(Nc4ccnc5cc(C(F)(F)F)ccc45)c3)C2)cc1 (stereo not given) | 58.1%
O=C1Nc2ccccc2/C1=C/c1nc2ccccc2c(=O)[nH]1 | 91.9%
CC1=C2[C@@H](CC1)[C@]1(C)O[C@@](C(C)C)(C[C@H]1OC(=O)[C@H](C)O)[C@H]2OC(=O)/C=C/c1ccccc1 | 8.57% (active)
CSc1nnc(-c2cc3c([nH]c4ccccc43)c(-c3cccc(O)c3)n2)n1-c1ccccc1 | 36.3%
CC(C)c1ccc(C(=O)Nc2sc3c(c2C(N)=O)CCC(=O)C3)cc1 | -96.8% (active)
CCCCCCCC[C@@H]1N[C@@H](C(=O)OC)Cc2c1[nH]c1ccccc21 | 94.6%
CCN(CC)c1ccc(\C=N/N=C(N)/C(N)=N\N=C/c2ccc(N(CC)CC)cc2)cc1 | 96.4%
N#CC1=C(N)Oc2c(c(=O)[nH]c3ccc(Cl)cc23)C12C(=O)c1ccccc1C2=O | 95.1%
OB1OCc2cc(/C=C/c3cccc(C(F)(F)F)c3)ccc21 | -91.6% (active)
COC(=O)c1c2c(c(C)[n+]([O-])c1C)C(=O)C(NCc1cccc(OC)c1)=CC2=O | 47.8%
N#CSc1c[nH]c2cccc(/C=C/C(=O)/C=C(/C=C/c3cccc4[nH]cc(SC#N)c34)OB(F)F)c12 | -48.9% (active)
COc1cccc(CNc2ccc3ncnc(Nc4ccc(F)c(Cl)c4)c3c2)c1 | 26.2%
COc1ccc(-c2nc3c(ncc4ccc(=O)[nH]c43)s2)cc1 | 59.9%
COc1cc(C2c3cc(OC(C)=O)c(OC)cc3CC3C(=O)OCC32)ccc1OC(C)=O (stereo not given) | 94.3%
CCc1ncnc2c1ccn2C(C)c1ccc(OC)c(F)c1 (stereo not given) | 75.4%
Cc1cn(-c2cc(NC(=O)c3cncc(C#Cc4cnc(N)c5ncccc45)c3)cc(C(F)(F)F)c2)cn1 | 73.4%
Cc1ccccc1/C=C/C(=O)c1cccc(OCCCOc2cccc(C(=O)/C=C/c3ccccc3C)c2)c1 | 102% [3 µM]
CCOC(=O)C1=C(C)NC(=O)NC1c1c(Cl)n(CCCl)c2ccccc12 (stereo not given) | 99%
CC1(C)CC(=O)C2=C(C1)N(c1ccc(OC(F)(F)F)cc1)C(N)=C(C#N)C2c1ccc(Br)cc1F (stereo not given) | 41.1%

SMILES | growth
Nc1ncnc2c1C(c1ccc(Br)cc1)c1sc3c(F)cccc3c1O2 (stereo not given) | 93.7%
C#CCOc1cccc(Nc2ncnc3ccc(NC(=O)C=C)cc23)c1 | 14.9%
CCNCCNc1cc(C2CCCCC2)c(C#N)c2nc3ccccc3n12 | -52.2% (active)
CCCCCCCCCc1ccc(OCCOCCOCCOCCOCCOCCOCCOCCOCCO)cc1 | 18.9%
NC(=O)c1cc(I)ccc1NC(=O)/C=C/c1ccccc1 | 38.2%
CC(=O)n1nc(C(=O)OC(C)(C)c2ccccc2)c2ccccc21 | 100%
COc1ccc(-c2nn(-c3cccc(Cl)c3)cc2-c2cc(-c3ccc(Br)cc3)nc(N)n2)cc1 | 103%
COc1c(B(O)O)cccc1-c1cc(C)c2c(ccc3[nH]ncc32)n1 | 55.7%
Cn1ccc(=O)c(C(=O)Nc2nsc3ccc([N+](=O)[O-])cc23)c1 | 32.6%
CCC(=C(c1ccc(OCCN2CCCCC2)cc1)c1ccc(OCCN2CCCCC2)cc1)c1ccc(Cl)cc1 | -99.7% (active)
COc1ccc2[nH]c(C(=O)N3CCN(C(=O)OCc4ccc5c(Cl)cc(Cl)c(O)c5n4)CC3)cc2c1 | -100% (active)
COc1ccc(C(=O)Nc2cccc(-c3cc(=O)c4c(OC)c(OC)c(OC)cc4o3)c2)cc1 | 47%
COc1cc2oc(-c3cccc(NC(=O)c4ccccc4)c3)cc(=O)c2c(OC)c1OC | 61.6%
c1ccc2cc(C[n+]3ccn(CCCCCCCCCCn4cc[n+](Cc5ccc6ccccc6c5)c4)c3)ccc2c1 | 52.2%
COC(=O)/C=C1/SC(=Nc2ccc(C(F)(F)F)cc2)N(CCc2c[nH]c3ccc(O)cc23)C1=O | -46.1% (active)
Nc1n[nH]c2cccc(C#Cc3cccc(NC(=O)c4cc(F)cc(C(F)(F)F)c4)c3)c12 | 64.7%
c1ccc(Cn2cc3c(c2)-c2oncc2CC3)cc1 | 56.7%
CCOC(=O)c1c(NC(=O)c2ccc(Cl)cc2)sc2c(CN(C)C)c(O)ccc12 | 50.7%
COc1cc2ncnc(Nc3ccc(F)c(Cl)c3)c2cc1OCC(=O)N1CCN(c2ccccc2)CC1 | 50.6%
Nc1ncnc2c1c(-c1cccc(Cl)c1)nn2CC(=O)N1CCOCC1 | 95.6%
